Experimental findings from paper PMC7862700, “An all-to-all approach to the identification of sequence-specific readers for epigenetic DNA modifications on cytosine” are described below.

What all share (assay): DAPPL (digital affinity profiling via proximity ligation, sequencing); 10 mM Tris-HCl pH 7.5, 50 mM NaCl, 1 mM DTT, 4% glycerol, room temperature, 30 min; GST-TFs on glutathione beads, 16-mer random dsDNA library, 0.1% formaldehyde crosslink after washing; high values mean tight binding
One test has as its target T1, FEV (Homo sapiens, UniProt Q99581 1-238).
T1 sequence: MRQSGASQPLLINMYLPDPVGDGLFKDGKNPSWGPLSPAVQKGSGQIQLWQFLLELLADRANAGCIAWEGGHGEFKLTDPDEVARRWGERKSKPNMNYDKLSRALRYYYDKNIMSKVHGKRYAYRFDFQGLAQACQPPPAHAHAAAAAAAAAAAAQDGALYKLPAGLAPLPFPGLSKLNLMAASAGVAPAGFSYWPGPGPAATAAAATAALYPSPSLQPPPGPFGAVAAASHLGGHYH
Particulars: protein: recombinant; tags: N-terminal GST; dsDNA, one strand shown. Put shortly: (§1)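 Each value of binding signal is a hexamer's read frequency for a factor divided by the same hexamer's frequency in the tag-only sample. Barcoded, bead-captured GST fusions of human transcription factors made in yeast were pooled with that sample and incubated with 200 nmole of a random double-stranded 16-mer DNA library in Tris/NaCl/DTT/glycerol buffer at room temperature for 30 min. Washing, 0.1% formaldehyde crosslinking, proximity ligation, PCR and Illumina NextSeq500 sequencing followed.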

The target in a further test is ETV5 (Homo sapiens, UniProt P41161 1-510). Particulars: protein: recombinant; tags: N-terminal GST; dsDNA, one strand shown. The gist of the method:
as §1

For a further test, the target named is HSF1 (Homo sapiens, UniProt Q00613 1-529). Particulars: protein: recombinant; tags: N-terminal GST; chain copies: 3; dsDNA, one strand shown. Put shortly:
as §1

The next test concerns the target T2, SPIC (Homo sapiens, UniProt Q8N5J4 1-248).
T2 sequence: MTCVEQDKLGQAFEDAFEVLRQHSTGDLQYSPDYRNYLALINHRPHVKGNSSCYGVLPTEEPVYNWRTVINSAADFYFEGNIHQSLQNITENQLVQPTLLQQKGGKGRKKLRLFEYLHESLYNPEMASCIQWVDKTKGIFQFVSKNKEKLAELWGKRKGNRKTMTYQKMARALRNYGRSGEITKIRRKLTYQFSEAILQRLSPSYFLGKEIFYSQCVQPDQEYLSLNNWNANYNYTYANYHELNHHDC
To be noted: protein: recombinant; tags: N-terminal GST; dsDNA, one strand shown. The gist of the method:
as §1

In the next test the target is ELF4 (Homo sapiens, UniProt Q99607 1-663). Particulars: protein: recombinant; tags: N-terminal GST; dsDNA, one strand shown. The gist of the method: as §1
Chain of ELF4 (Q99607 whole entry): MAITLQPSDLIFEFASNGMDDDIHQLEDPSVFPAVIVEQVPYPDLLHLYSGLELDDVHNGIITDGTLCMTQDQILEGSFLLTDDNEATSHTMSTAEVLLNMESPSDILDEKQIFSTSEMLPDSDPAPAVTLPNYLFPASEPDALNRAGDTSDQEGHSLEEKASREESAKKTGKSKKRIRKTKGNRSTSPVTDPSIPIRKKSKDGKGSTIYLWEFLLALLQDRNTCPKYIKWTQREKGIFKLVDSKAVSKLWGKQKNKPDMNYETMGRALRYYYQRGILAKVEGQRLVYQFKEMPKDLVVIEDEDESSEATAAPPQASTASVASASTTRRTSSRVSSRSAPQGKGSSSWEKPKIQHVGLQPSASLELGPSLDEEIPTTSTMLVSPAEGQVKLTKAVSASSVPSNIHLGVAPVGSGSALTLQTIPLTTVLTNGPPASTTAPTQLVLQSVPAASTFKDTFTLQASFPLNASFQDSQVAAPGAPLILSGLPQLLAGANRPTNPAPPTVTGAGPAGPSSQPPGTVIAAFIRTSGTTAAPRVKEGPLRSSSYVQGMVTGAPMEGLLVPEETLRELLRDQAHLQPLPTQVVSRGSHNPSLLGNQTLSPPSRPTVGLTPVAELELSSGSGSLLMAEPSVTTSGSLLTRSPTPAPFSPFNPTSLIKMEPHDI
The target in another test is T3, ELK4 (Homo sapiens, UniProt P28324-2 1-405).
T3 sequence: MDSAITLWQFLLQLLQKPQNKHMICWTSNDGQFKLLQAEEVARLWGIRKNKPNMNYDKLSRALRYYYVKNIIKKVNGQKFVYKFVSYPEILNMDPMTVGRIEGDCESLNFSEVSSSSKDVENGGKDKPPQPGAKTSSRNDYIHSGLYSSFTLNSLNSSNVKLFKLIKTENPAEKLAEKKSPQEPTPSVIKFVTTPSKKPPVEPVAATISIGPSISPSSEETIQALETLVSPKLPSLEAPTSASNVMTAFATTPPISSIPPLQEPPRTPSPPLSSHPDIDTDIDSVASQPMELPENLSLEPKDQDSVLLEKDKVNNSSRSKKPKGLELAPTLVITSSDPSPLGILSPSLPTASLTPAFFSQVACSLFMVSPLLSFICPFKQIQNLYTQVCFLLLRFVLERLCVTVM
Particulars: protein: recombinant; tags: N-terminal GST; dsDNA, one strand shown. Put shortly: as §1

The target in another test is T4, ETV2 (Homo sapiens, UniProt O00321 1-342).
T4 sequence: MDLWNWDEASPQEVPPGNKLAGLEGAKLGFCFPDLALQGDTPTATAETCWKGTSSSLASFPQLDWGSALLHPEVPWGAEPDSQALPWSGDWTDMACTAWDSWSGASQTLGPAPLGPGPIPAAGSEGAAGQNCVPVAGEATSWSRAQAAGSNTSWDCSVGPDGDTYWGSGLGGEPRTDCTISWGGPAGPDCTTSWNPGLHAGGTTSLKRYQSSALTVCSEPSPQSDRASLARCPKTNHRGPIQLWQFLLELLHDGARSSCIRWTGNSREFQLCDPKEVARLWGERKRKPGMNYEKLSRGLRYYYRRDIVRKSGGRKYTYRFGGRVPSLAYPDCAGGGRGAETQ
To be noted: protein: recombinant; tags: N-terminal GST; dsDNA, one strand shown. The gist of the method:
as §1

A further test addresses T5, ELF3 (Homo sapiens, UniProt P78545 1-371).
T5 sequence: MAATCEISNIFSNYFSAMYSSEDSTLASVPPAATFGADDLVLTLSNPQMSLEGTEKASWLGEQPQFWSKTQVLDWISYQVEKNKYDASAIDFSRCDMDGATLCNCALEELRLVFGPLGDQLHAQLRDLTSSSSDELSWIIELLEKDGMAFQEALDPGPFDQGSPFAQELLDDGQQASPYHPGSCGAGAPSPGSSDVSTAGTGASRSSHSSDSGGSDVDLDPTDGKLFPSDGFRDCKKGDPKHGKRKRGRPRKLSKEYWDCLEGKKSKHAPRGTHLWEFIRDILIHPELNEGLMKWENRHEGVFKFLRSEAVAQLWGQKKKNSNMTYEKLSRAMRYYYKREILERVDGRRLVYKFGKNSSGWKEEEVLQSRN
Particulars: protein: recombinant; tags: N-terminal GST; dsDNA, one strand shown. The gist of the method:
as §1

A further test concerns the target CRX (Homo sapiens, UniProt O43186 1-299). Particulars: protein: recombinant; tags: N-terminal GST; dsDNA, one strand shown. Put shortly:
as §1

The next test concerns the target ETV1 (Homo sapiens, UniProt P50549 1-477). To be noted: protein: recombinant; tags: N-terminal GST; dsDNA, one strand shown. The gist of the method:
as §1

Another test deals with T6, ERF (Homo sapiens, UniProt P50548 1-548).
T6 sequence: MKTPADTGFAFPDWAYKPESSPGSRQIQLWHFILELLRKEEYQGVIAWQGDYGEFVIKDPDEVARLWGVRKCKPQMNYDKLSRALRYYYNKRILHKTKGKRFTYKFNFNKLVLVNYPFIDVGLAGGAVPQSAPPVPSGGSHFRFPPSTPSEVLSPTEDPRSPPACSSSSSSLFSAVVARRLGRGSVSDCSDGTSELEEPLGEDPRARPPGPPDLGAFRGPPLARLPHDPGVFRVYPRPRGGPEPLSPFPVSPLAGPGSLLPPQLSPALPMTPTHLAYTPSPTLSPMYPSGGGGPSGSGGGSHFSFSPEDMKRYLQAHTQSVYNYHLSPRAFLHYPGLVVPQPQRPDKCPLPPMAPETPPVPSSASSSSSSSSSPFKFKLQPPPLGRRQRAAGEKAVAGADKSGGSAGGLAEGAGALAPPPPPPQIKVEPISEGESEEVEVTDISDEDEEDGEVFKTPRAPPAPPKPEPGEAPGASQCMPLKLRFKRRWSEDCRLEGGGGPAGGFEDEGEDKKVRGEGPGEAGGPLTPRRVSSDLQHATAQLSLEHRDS
Particulars: protein: recombinant; tags: N-terminal GST; dsDNA, one strand shown. The gist of the method: as §1

The target of the next test is T7, ETV3L (Homo sapiens, UniProt Q6ZN32 1-361).
T7 sequence: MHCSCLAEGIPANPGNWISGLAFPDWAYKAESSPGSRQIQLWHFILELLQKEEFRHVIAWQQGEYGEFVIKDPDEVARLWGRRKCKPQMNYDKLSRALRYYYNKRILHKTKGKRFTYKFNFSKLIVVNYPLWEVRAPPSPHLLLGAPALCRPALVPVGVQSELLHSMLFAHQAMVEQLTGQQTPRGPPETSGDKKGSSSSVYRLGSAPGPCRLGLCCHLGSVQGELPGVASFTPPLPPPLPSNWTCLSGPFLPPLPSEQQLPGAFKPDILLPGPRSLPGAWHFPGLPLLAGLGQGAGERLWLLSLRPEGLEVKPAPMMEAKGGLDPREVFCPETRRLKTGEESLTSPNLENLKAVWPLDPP
Particulars: protein: recombinant; tags: N-terminal GST; dsDNA, one strand shown. The gist of the method:
as §1

In another test the target is T8, ETS2 (Homo sapiens, UniProt P15036 1-469).
T8 sequence: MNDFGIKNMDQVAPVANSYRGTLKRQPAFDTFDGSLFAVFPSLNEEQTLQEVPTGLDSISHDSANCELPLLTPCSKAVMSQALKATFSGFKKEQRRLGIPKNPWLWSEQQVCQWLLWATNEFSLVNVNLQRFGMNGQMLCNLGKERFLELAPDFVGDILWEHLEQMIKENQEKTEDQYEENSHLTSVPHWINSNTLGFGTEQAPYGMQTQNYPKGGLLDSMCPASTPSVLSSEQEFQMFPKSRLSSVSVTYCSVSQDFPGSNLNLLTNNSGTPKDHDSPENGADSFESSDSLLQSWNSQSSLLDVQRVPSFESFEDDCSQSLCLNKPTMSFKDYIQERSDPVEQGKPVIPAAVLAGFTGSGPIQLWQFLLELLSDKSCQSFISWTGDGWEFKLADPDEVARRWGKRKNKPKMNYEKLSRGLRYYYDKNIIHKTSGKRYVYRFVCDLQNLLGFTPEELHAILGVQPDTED
Particulars: protein: recombinant; tags: N-terminal GST; dsDNA, one strand shown. The gist of the method: as §1

Another test deals with T9, SPDEF (Homo sapiens, UniProt O95238 1-335).
T9 sequence: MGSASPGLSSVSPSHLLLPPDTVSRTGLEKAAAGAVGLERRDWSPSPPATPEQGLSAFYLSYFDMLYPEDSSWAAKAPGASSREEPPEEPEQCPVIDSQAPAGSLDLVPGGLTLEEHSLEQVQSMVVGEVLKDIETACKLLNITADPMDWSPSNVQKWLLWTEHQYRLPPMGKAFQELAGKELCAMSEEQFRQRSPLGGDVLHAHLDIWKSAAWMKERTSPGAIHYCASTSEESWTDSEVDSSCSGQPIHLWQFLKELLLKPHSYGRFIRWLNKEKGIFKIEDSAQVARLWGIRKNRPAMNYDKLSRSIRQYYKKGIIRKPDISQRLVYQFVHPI
To be noted: protein: recombinant; tags: N-terminal GST; dsDNA, one strand shown. Put shortly:
as §1

A further test concerns the target T10, ETV7 (Homo sapiens, UniProt Q9Y603 1-341).
T10 sequence: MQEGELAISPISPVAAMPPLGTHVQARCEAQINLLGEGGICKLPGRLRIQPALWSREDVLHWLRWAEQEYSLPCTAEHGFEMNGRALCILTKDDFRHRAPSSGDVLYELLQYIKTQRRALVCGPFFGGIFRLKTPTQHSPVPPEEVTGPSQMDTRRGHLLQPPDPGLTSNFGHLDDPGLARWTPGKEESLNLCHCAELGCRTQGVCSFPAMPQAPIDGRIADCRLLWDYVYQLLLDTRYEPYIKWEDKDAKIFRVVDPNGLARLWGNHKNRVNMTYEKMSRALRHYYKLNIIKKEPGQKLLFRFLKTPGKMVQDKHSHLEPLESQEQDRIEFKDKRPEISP
To be noted: protein: recombinant; tags: N-terminal GST; dsDNA, one strand shown. Put shortly: as §1

The next test has as its target T11, ELF5 (Homo sapiens, UniProt Q9UKW6-2 1-255).
T11 sequence: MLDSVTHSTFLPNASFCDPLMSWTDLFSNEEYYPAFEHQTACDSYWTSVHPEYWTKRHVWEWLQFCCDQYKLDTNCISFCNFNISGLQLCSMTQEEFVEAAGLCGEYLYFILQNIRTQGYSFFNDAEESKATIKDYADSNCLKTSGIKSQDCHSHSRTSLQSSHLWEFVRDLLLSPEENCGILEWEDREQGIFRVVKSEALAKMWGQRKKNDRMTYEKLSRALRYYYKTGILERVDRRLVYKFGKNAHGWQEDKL
Particulars: protein: recombinant; tags: N-terminal GST; dsDNA, one strand shown. The gist of the method:
as §1

Another test deals with T12, ETV3 (Homo sapiens, UniProt P41162-2 1-143).
T12 sequence: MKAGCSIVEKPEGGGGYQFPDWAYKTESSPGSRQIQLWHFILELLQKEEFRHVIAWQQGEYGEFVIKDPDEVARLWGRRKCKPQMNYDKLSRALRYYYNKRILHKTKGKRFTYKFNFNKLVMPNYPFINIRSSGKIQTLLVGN
Particulars: protein: recombinant; tags: N-terminal GST; dsDNA, one strand shown. The gist of the method: as §1

In another test the target is ETV6 (Homo sapiens, UniProt P41212 1-452). Particulars: protein: recombinant; tags: N-terminal GST; dsDNA, one strand shown. The gist of the method: as §1
Chain of ETV6 (P41212 whole entry): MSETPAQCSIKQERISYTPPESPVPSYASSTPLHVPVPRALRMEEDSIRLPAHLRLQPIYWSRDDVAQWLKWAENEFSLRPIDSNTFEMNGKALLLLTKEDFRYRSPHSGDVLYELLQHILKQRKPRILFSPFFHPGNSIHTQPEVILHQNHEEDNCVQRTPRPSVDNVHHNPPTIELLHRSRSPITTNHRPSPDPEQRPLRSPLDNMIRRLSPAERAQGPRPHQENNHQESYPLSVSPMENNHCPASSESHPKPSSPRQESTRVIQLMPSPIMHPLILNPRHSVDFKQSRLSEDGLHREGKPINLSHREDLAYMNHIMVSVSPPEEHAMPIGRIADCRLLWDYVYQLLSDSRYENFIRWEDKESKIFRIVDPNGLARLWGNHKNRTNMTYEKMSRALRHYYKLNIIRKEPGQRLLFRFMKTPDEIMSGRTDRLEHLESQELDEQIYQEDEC

Chain of HSF1 (Q00613 whole entry): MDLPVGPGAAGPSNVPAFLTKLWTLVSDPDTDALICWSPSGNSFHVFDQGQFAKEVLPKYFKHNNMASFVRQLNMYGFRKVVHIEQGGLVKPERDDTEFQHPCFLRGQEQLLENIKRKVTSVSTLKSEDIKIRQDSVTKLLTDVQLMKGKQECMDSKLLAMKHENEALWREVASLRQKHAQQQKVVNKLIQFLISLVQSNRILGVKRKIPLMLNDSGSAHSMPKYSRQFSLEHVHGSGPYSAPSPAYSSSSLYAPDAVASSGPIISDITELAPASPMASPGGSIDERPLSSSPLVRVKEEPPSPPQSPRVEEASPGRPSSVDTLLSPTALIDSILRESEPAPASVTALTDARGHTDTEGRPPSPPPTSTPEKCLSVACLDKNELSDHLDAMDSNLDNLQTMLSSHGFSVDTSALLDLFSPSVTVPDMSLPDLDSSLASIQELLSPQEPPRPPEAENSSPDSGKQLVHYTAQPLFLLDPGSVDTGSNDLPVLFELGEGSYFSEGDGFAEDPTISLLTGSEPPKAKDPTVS
Chain of CRX (O43186 whole entry): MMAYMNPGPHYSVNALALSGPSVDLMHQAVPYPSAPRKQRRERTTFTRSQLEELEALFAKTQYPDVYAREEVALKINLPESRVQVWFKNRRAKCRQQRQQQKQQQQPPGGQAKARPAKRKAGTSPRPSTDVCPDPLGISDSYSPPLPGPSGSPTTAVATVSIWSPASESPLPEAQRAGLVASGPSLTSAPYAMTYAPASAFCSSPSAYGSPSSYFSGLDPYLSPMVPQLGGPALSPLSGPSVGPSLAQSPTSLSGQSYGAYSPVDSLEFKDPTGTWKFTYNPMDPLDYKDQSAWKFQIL
Chain of ETV5 (P41161 whole entry): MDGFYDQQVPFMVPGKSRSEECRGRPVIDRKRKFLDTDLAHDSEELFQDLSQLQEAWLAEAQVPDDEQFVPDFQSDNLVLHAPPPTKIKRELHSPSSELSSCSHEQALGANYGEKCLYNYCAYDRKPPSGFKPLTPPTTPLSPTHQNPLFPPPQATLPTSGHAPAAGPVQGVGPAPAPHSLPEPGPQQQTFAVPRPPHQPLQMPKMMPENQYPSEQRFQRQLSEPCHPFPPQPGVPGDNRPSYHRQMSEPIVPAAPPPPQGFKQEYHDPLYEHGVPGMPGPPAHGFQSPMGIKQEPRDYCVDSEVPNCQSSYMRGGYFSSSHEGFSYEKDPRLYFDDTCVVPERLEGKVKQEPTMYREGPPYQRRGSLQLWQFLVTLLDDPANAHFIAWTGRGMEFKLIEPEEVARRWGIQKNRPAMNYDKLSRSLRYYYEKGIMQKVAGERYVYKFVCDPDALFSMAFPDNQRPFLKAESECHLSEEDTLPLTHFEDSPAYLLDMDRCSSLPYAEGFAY
Chain of ETV1 (P50549 whole entry): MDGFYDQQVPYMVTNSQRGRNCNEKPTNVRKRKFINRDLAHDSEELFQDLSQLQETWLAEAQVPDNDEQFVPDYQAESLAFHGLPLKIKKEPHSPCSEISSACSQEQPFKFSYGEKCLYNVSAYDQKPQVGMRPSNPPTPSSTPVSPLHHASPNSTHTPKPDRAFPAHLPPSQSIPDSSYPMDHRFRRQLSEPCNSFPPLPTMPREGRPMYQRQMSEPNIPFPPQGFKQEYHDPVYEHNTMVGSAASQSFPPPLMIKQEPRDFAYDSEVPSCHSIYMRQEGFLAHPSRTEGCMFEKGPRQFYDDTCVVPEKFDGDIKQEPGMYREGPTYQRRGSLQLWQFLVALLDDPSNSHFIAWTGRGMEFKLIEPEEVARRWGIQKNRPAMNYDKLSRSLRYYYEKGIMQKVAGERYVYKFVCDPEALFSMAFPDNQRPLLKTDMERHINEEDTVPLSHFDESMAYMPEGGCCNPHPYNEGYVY

Turning to CCTTAC, the binding signal in the test with FEV was 1.21 fold enrichment (6-mer frequency, TF over GST control); with ETV5, 1.36 fold enrichment (6-mer frequency, TF over GST control); with HSF1, 1.15 fold enrichment (6-mer frequency, TF over GST control); with SPIC, 1.22 fold enrichment (6-mer frequency, TF over GST control); with ELF4 it was 1.38 fold enrichment (6-mer frequency, TF over GST control); in the test with ELK4 it was 1.13 fold enrichment (6-mer frequency, TF over GST control). Further, the binding signal in the test with ETV2 was 1.33 fold enrichment (6-mer frequency, TF over GST control); with ELF3, 1.34 fold enrichment (6-mer frequency, TF over GST control); with CRX, 1.17 fold enrichment (6-mer frequency, TF over GST control); with ETV1 it was 1.21 fold enrichment (6-mer frequency, TF over GST control); in the test with ERF it was 1.32 fold enrichment (6-mer frequency, TF over GST control); with ETV3L it was 1.26 fold enrichment (6-mer frequency, TF over GST control). Also, the binding signal was 1.3 fold enrichment (6-mer frequency, TF over GST control) with ETS2; 1.33 fold enrichment (6-mer frequency, TF over GST control) with SPDEF; 1.36 fold enrichment (6-mer frequency, TF over GST control) in the test with ETV7; 1.69 fold enrichment (6-mer frequency, TF over GST control) in the test with ELF5; 1.31 fold enrichment (6-mer frequency, TF over GST control) with ETV3; 1.28 fold enrichment (6-mer frequency, TF over GST control) in the test with ETV6.
